Common to all, as to assay type: functional
Experiment [1] concerns the target Solute carrier family 2, facilitated glucose transporter member 1 (Homo sapiens) (UniProt P11166). Put plainly: ST_JUDE_LEISH: Cytotoxicity at 2uM final concentration against transgenic Leishmania Mexicana promastigotes LmGLUT1 that are glucose transport deficient and complemented with the human glucose transporter GLUT1. Activity is measured by DNA content using SYBR green in vitro.

For experiment [2], the target named is Hexose transporter 1 (Plasmodium falciparum) (UniProt O97467). As to the kind of experiment: ST_JUDE_LEISH: Cytotoxicity at 2uM final concentration against transgenic Leishmania Mexicana promastigotes LmPfHT that are glucose transport deficient and complemented with the Plasmodium falciparum hexose transporter. Activity is measured by DNA content using SYBR green in vitro.

For experiment [3], the target named is Glucose transporter (Leishmania mexicana) (UniProt O61059). As to the kind of experiment: ST_JUDE_LEISH: Cytotoxicity at 2uM final concentration against transgenic Leishmania Mexicana promastigotes LmGT2 that are glucose transport deficient and complemented with the L. Mexicana glucose transporter 2. Activity is measured by DNA content using SYBR green in vitro.

Consider 38 compounds from ChEMBL document CHEMBL3433997, “St. Jude Leishmania screening dataset” (2016).

Solute carrier family 2, facilitated glucose transporter member 1 (Homo sapiens), sequence (P11166 whole entry): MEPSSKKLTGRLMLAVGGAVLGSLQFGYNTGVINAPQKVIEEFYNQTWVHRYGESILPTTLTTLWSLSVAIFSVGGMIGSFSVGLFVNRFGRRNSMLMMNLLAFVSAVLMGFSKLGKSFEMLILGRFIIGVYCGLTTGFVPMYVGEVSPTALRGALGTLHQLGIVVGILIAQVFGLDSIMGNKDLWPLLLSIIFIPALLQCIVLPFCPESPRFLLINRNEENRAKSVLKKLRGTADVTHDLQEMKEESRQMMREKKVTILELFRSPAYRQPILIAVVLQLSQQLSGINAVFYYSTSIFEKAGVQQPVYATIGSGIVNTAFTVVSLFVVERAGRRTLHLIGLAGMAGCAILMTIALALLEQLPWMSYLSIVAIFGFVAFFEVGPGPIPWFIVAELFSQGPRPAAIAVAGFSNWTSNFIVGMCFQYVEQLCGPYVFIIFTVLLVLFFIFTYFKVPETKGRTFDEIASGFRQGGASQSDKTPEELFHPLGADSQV

For `O=C(Nc1cccc(-c2cccc(-c3nc4ccccc4[nH]3)c2)c1)Nc1ccc(F)c(F)c1F`, the inhibition is 2.74% in experiment [1], 4.36% in experiment [2] and 3.88% in experiment [3].
For `Cc1ccc(-c2cc(C(=O)Nc3ccc(S(=O)(=O)N4CCCC(C)C4)cc3)[nH]n2)c(O)c1` (centres undefined) the same measures were -1.53%, -1.98% and -1.01%.
For `N#Cc1cnc(Nc2ccc(Oc3ccccc3)cc2)nc1Nc1cccc(S(N)(=O)=O)c1`, in that order: -0.14%, 5.38% and 5.25%.
For `CCNc1cc(C)nc(Nc2ccc(NC(=O)c3ccccc3Cl)cc2)n1` the same measures were 6.51%, 8.33% and 5.34%.
In the case of `COc1ccc(Nc2ncc(Cl)c(Nc3cccnc3C(N)=O)n2)cc1N1CCN(C)CC1`, the inhibition in experiment [1] is 89.9%; in experiment [2], 92.6%; in experiment [3], 85.9%.
On to `CN(C)CCCOc1ccccc1CN1CC[C@H](NC(=O)c2ccc(Cl)c(Cl)c2)C1`, for which the inhibition is -0.17% in experiment [1], -0.54% in experiment [2] and -2.05% in experiment [3].
For `CCCCCCCc1c(C)nc2ccccc2c1O`, the inhibition in experiment [1] stood at 6.82%; in experiment [2], 6.3%; in experiment [3], 2.82%.
For `CCCc1cc(N2CCC(N3CCCC3)CC2)nc(Nc2ccc(OC)cc2)n1`, in that order: 1.06%, 2.18% and 0.63%.
For `CN(CCON1C(=N)N=C(N)NC1(C)C)c1ccccc1` the same measures were -0.49%, 0.33% and 0.35%.
For `OC(Cn1ccnc1)(c1ccc(Cl)cc1Cl)C1CCCCC1` (centres undefined), in that order: 7.78%, 1.5% and -0.69%.
For the compound `CC(CCON1C(N)=NC(N)=NC1(C)C)c1ccc(Cl)cc1` (centres undefined), the inhibition in experiment [1] stood at 21.4%; in experiment [2] it was 29.5%; in experiment [3], 21%.
For `Nc1nc(O)c2cc(CN(C=O)c3ccc(C(=O)N[C@@H](CCC(=O)O)C(=O)O)cc3)ccc2n1` the same measures were 6.36%, 4.17% and 2.98%.
For `CCOC(=O)c1cc(Cl)ccc1OCCCON1C(=N)N=C(N)NC1(C)C`, in that order: 1.75%, 3.52% and 3.08%.
For `CCN(CC)CCCNc1c2ccccc2nc2ccccc12` the same measures were 23.4%, 22.3% and 16.5%.
As for `COc1cc(NC(=O)c2sc(-c3ccc(Cl)cc3)cc2NC(=O)CN2CC[C@@H](O)C2)ccc1OCCN1CCCC1`, the inhibition in experiment [1] is 23.1%; in experiment [2] it was 15.1%; in experiment [3], 4.88%.
For `O=C(NCCN1CCCC1)c1cc(-c2ccc(Cl)c(O)c2)c(-c2ccncc2)o1`, in that order: 2.96%, 4.79% and 0.49%.
For `Cc1cccc2nc(-c3ccc(-c4cccc(CNC5CCN(C)CC5)c4)s3)[nH]c12`, in that order: -2.43%, 2.74% and -0.61%.
Turning to `OCCN1CCN(Cc2cccc(-c3ccc(-c4nc5cc(C(F)(F)F)ccc5[nH]4)cc3)c2)CC1`, the inhibition is 5.08% in experiment [1], 3.3% in experiment [2] and 2.62% in experiment [3].
For `Cn1c(=O)n(C)c2cc(CNCCNc3ccnc4cc(Cl)ccc34)ccc21`, in that order: 2.25%, 3.88% and 0.4%.
As for `OC(c1cccc(OCc2ccccc2)c1)C1CN(CCc2ccccc2)CCC1(O)c1ccccc1` (centres undefined), the results for the inhibition in experiment [1], in experiment [2] and in experiment [3] were -1.45%, -0.62% and -0.2%, respectively.
For `CC(=O)Nc1ccc(CN2CCc3ccc(NS(=O)(=O)c4cccc(OCc5ccc(Cl)cc5)c4)cc3CC2)s1` the same measures were 2.65%, -0.08% and 0.54%.
For `COc1ccc(C2CCN(CCCCNC(=O)c3ccc(NC(=O)c4ccc(Cl)cc4)cc3)CC2)cc1Cl`, in that order: -0.02%, 0.63% and 4.45%.
For `O=C(c1ccc(-c2ccc(Cl)cc2)o1)N1CCc2cc3nccc(N4CCN5CCC[C@H]5C4)c3cc21`, in that order: -1.09%, 0.64% and 0.64%.
Take `O=C(Nc1cccc(CN2CCCN(Cc3ccsc3)CC2)c1)c1ccc(-c2ccccc2)cc1`: the inhibition in experiment [1] was determined as 2.55%; in experiment [2], 3.01%; in experiment [3] it was 1.6%.
On to `COc1cc(C(=O)N2C(c3nccs3)C(C(=O)N(OC)C(C)c3ccccc3)CC2(CC(C)C)C(=O)OC(C)(C)C)ccc1C(C)(C)C` (centres undefined), for which the inhibition in experiment [1] was 4.49%; in experiment [2], 3.71%; in experiment [3], 1.29%.
For `O=C(CCC1CCCC1)N(Cc1ccc(-c2ccc(CNCCc3ccccn3)cc2)cc1)CC1CCCCN1` (centres undefined), in that order: 15.2%, 4.22% and 1.88%.
For `CCN(CC)c1ccc(C(c2ccc(N(CC)CC)cc2)c2ccc([N+](=O)[O-])cc2)cc1`, in that order: 15.3%, 10.4% and 8.28%.
With `O=C(CCCCCNC(=O)c1ccc(O)c(-c2ccc(Cl)c(Cl)c2)c1)NC1CCCCCC1`, the figures for the inhibition in experiment [1], in experiment [2] and in experiment [3] were 4.53%, 3.51% and 4.8%, respectively.
For `CCc1ccccc1NC(=O)CN1CCN(c2ncnc3scc(-c4ccc(F)cc4)c23)CC1`, in that order: 1.81%, 3.65% and 2.87%.
For `Cc1ccc(O)cc1Nc1ccnc2ccc(C(C)(C)C)cc12`, the inhibition is -2.04% in experiment [1], -2.63% in experiment [2] and -2.07% in experiment [3].
For `CC(C)[C@H](NC(=O)c1ccc(O)c(-c2ccc(Cl)c(Cl)c2)c1)C(=O)NCCN1CCCCC1` the same measures were -0.08%, 1.9% and -1.44%.
For `CC(C)c1nc2c(N)nc(N)nc2nc1N`, in that order: -0.33%, 0.25% and 1.01%.
For `Cc1nc(SCC(=O)N2CCCC2=O)c2c(C)c(C)sc2n1`, the inhibition in experiment [1] was 8.94%; in experiment [2], 8.95%; in experiment [3], 6.78%.
For `O=C(Nc1ccc(-c2ccccc2)cc1)Nc1cccc(OCCN2CCCC2)c1`, in that order: 7.09%, 4.18% and 4%.
For `COc1ccc(C=Cc2cc(=N)c3ccccc3[nH]2)cc1` the same measures were 3.18%, 2.77% and 0.89%.
Turning to `COc1cc(NC(=O)/C=C/c2cccc3cc[nH]c23)ccc1OCCN(C(C)C)C(C)C`, the inhibition in experiment [1] was 2.46%; in experiment [2] it was 1.55%; in experiment [3], -2.66%.
In the case of `CCN(CCCN1CCCCC1)c1cc(C)nc(Nc2cccc(OC(F)(F)F)c2)n1`, the inhibition in experiment [1] is 1.17%; in experiment [2], 1.62%; in experiment [3], 2.65%.
For `CCn1c(Sc2ccc(C#N)c([N+](=O)[O-])c2)nnc1-c1ccc(Cl)cc1`, in that order: 3.57%, 3.08% and 1.39%.
